{"source": "PubChem BioAssay (EPA / NIEHS)", "note": "The source made the active and inactive calls. Rule for the calls: active = hit-call score of the fitted dose curve at least 0.9, where 1 is the maximum; inactive = score below 0.9."}
{"read-out": "Thyroid Hormone Responsive (THRSP), THRSP (gene 7069)", "experiment": "LTEA_HepaRG_THRSP: Life Technologies and Expression Analysis (LTEA) Assay for Thyroid Hormone Responsive (THRSP) using HepaRG (AID 2283536)", "details": "mRNA level, 48 h; actives raise or lower the signal", "method": "LTEA_HepaRG is a cell based, multiplexed-readout assay that uses HepaRG, a human liver cell line, with measurements taken at 48 hours after chemical dosing on a 96-well plate.LTEA_HepaRG_THRSP is one of 102 assay component(s) measured in the LTEA HepaRG cell culture assay. It is a marker of NR mediated metabolism.Data from the assay component LTEA_HepaRG_THRSP was analyzed into 1 endpoint. This assay endpoint, LTEA_HepaRG_THRSP, was analyzed with bidirectional fitting relative to DMSO as the negative control and baseline of activity. Using a type of inducible reporter, measures of mRNA induction for gain or loss-of-signal activity can be used to understand regulation of transcription factor activity. To generalize the intended target to other relatable targets, this assay endpoint is annotated to the growth factor intended target family, where the subfamily is NR mediated metabolism.\nA total of 1060 chemcials from the ToxCast library were tested in eight-point concentration-response experiments. Cell culture and cytotoxicity assays were conducted at Thermo Fisher Scientific's Custom Services facility (Madison, WI). A single lot of human HepaRG cells (Thermo Fisher Scientific, Frederick, MD) was used for the cell culture experiments. 96-well format collagen type I coated plates of human HepaRG cells were prepared using established methods. Briefly, cryopreserved HepaRG cells were thawed, plated at a density of approximately 100,000 cells/well in HepaRG Thaw, Plate, and General Purpose media (HPRG770, Thermo Fisher Scientific), and incubated for 48 hours. 0.5% DMSO was selected as vehicle control to balance the requisite need of DMSO in HepaRG cultures to maintain differentiation (for example, baseline metabolism, proportions of hepatocytes vs. cholangiocytes), while enabling further hepatic receptor pathway activation (for example, PXR and CAR) in response to chemical exposure. 48 hours after plating, the culture medium was replaced with HepaRG Serum-Free Incudtion Media. Cells were exposed to each test chemical in duplicate and maintained in CO2 incubators for another 48 hours. Chemical plates were thawed to room temperature and 200x concentrations of treatment groups were prepared. 8-point conentration-reponse curves were made with the highest exposure at 100 uM, followed by half-log dilutions, all in 0.5% DMSO. Each test plate contained variouse controls, induction positive controls (1mM phenobarbital), cytotoxicity positive controls ([…] aflatoxin B1), vehicle controls (0.5% DMSO), and total lysis controls (0.5% DMSO). Cell morphology images were taken using an Essen IncuCyte FLR automated microscope, with six 96-well plates imaged in about 24 minutes. Images were captured and exported and JPEG files. Spent culture media was transfered to black-well plates for the LDH assay, and remaining media was sorted at -80 C for later use. Cells were treated with RLT buffer and frozen until shipped for gene expression analysis. Total RNA was isolated from the cell suspension in 75 uL of Buffer RLT (Qiagen, Germantown, MD 20874) by Quintiles/Expression Analysis (Durham, NC) using a custom isolation procedure. Total RNA from each plate well was transferred to a preamplification plate. Fluidigm's 96.96 Dynamic ArrayTM (Fluidigm, Amsterdam, the Netherlands) technology was used for gene expression analyses by quantitative reverse transcription polymerase chain reaction (qRT-PCR, performed by Quintiles/Expression Analysis, Durham, NC)89. Standard TaqManTM Assays (Applied Biosystems/ThermoFisher Scientific, Foster City, CA) were used to assess the expression of 93 genes selected based on their selectivity and sensitivity to important hepatic receptors known to be modulated by environmental chemicals; importance in human hepatocyte functionality; and hepatotoxicity. […]"}
{"molecule": "C[N+](C)(C)CC1CO1", "note": "(stereo not given)", "outcome": "inactive"}
{"molecule": "Cc1ccc([N+](=O)[O-])cc1", "outcome": "inactive"}
{"molecule": "Nc1ccc(Oc2ccc(N)cc2)cc1", "outcome": "inactive"}
{"molecule": "Cc1ccc(N)cc1", "outcome": "inactive"}
{"molecule": "O=Cc1ccco1", "outcome": "inactive"}
{"molecule": "C1=Cc2cccc3cccc1c23", "outcome": "inactive"}
{"molecule": "Clc1ccc(Cl)c(Cl)c1", "outcome": "inactive"}
{"molecule": "O=C(Nc1ccccc1)c1ccccc1I", "AC50": "27.1 µM (active)"}
{"molecule": "CCC(C)c1ccc(O)cc1", "note": "(stereo not given)", "outcome": "inactive"}
{"molecule": "CCCCCCCCn1sccc1=O", "AC50": "87.3 µM (active)"}
{"molecule": "CS(=O)(=O)NC(=O)c1cc(Oc2ccc(C(F)(F)F)cc2Cl)ccc1[N+](=O)[O-]", "outcome": "inactive"}
{"molecule": "Clc1ccccc1Cl", "outcome": "inactive"}
{"molecule": "CCCSC(=O)N(CCC)CCC", "outcome": "inactive"}
{"molecule": "CC(O)CCO", "note": "(stereo not given)", "outcome": "inactive"}
{"molecule": "CN(C)c1ccc(C(=O)c2ccc(N(C)C)cc2)cc1", "outcome": "inactive"}
{"molecule": "O=[N+]([O-])C(Br)(CO)CO", "outcome": "inactive"}
{"molecule": "O=P(OCCCl)(OCCCl)OCCCl", "outcome": "inactive"}
{"molecule": "ClC1=C(Cl)[C@]2(Cl)[C@H]3[C@H]([C@@H]4C=C[C@H]3C4)[C@@]1(Cl)C2(Cl)Cl", "AC50": "30.8 µM (active)"}
{"molecule": "CCCCCCCCCCCCCN1CC(C)OC(C)C1", "note": "(stereo not given)", "outcome": "inactive"}
{"molecule": "CCCCCOC(=O)c1ccccc1C(=O)OCCCCC", "outcome": "inactive"}
{"molecule": "COC(=O)c1ccccc1N", "outcome": "inactive"}
{"molecule": "OCCOCCO", "outcome": "inactive"}
{"molecule": "Nc1ccc(Cc2ccc(N)cc2)cc1", "outcome": "inactive"}
{"molecule": "[O-][Cl+]O", "outcome": "inactive"}
{"molecule": "ClCCOCCCl", "outcome": "inactive"}
{"molecule": "COC(=O)Nc1nc2ccccc2[nH]1", "outcome": "inactive"}
{"molecule": "CCN(CC)N=O", "outcome": "inactive"}
{"molecule": "Oc1ccccc1Cl", "outcome": "inactive"}
{"molecule": "Nc1cc(Cl)cc(C(=O)O)c1Cl", "outcome": "inactive"}
{"molecule": "CC(C)N(Cc1ccccc1)C(=O)C(C)(C)C", "outcome": "inactive"}
{"molecule": "CCCCCCCCOC(=O)c1ccc(C(=O)OCCCCCCCC)c(C(=O)OCCCCCCCC)c1", "outcome": "inactive"}
{"molecule": "Cc1cc(N=Nc2ccccc2C)ccc1N", "AC50": "1.41 µM (active)"}
{"molecule": "CC(C)(C)C(O)(CCc1ccc(Cl)cc1)Cn1cncn1", "note": "(stereo not given)", "AC50": "12.7 µM (active)"}
{"molecule": "O=C(O)C1C2CCC(O2)C1C(=O)O", "note": "(stereo not given)", "AC50": "34.7 µM (active)"}
{"molecule": "C[C@]12C=CC3=C4CCC(=O)C=C4CC[C@H]3[C@@H]1CC[C@@H]2O", "AC50": "15.7 µM (active)"}
{"molecule": "Nc1ccc(N=Nc2ccccc2)cc1", "AC50": "11.4 µM (active)"}
{"molecule": "Nc1ccc(Cl)cc1N", "AC50": "19.3 µM (active)"}
{"molecule": "O=C1CCCO1", "outcome": "inactive"}
{"molecule": "c1ccc2c(c1)oc1ccccc12", "outcome": "inactive"}
{"molecule": "CC(C)(C)OOC(=O)c1ccccc1", "outcome": "inactive"}
